Experimental data: PubChem BioAssay (NCATS)
Results filed as inconclusive are left out. More than one record can exist for a structure, and the calls need not agree. Active and inactive are the calls of the source. The call rests on the fitted dose curve; in most records, active means well fitted curve in the direction sought with a large enough effect in the repeat runs; inconclusive means weak or mixed curves; inactive means no such curve, though single readings can be large; an effect the other way counts as inactive or inconclusive.
Further: nearly all actives have a fitted effect of over 55% in size.
On the % scale 0 is the no-effect control and ±100 the full control effect; potency means the concentration at half of the fitted maximal effect.

Each compound was assayed against Cytochrome P450 2D6 (Homo sapiens) (UniProt P10635) (assay: Cytochrome P450 family 2 subfamily D member 6 (CYP2D6) small molecule antagonists: luciferase biochemical (cell-free) qHTS assay (AID 1645840)). Conditions: P450-Glo CYP2D6 enzyme, luciferin luminescence, 1 h; series mostly up to 57.4 µM; activity change, negative = inhibition: at the top concentration.
Cytochrome P450 2D6 (Homo sapiens), sequence (P10635 whole entry, looked up): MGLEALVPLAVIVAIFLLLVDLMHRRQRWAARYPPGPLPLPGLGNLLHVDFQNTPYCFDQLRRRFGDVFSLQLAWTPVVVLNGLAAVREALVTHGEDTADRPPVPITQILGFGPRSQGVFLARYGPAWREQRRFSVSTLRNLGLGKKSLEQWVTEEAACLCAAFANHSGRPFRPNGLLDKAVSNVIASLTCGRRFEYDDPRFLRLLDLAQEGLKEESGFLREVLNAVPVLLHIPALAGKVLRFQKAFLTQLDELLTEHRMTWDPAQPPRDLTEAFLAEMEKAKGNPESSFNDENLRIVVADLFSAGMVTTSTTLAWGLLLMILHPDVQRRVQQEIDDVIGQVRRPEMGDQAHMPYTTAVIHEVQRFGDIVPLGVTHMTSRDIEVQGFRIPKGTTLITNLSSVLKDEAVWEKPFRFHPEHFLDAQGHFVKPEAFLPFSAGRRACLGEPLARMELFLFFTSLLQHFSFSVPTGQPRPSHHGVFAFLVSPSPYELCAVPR
Summary of the method: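 P450-Glo luminescent screen: recombinant CYP2D6 enzyme–proluciferin substrate mix preincubated with compound 10 min at room temperature, then NADPH regeneration added for 1 h at room temperature. Detection reagent added for 20 min; luciferin light read as relative luminescence units.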
In the case of `CCN(CCCc1ccccc1)CCCc1ccccc1`, the Potency is reported as 1.23 µM (active). With `Cc1ccc(O)c2ncccc12` the “activity change, negative = inhibition” value was -3.24% (inactive). In the case of `NC(CO)(CO)CO`, the “activity change, negative = inhibition” value is reported as 3.56% (inactive). For `CC(C)(CO)[C@@H](O)C(=O)NCCCO`, the “activity change, negative = inhibition” value was -2.47% (inactive).

What follows are compounds tested against Cytochrome P450 2C9 (Homo sapiens) (UniProt P11712) (assay: Cytochrome P450 family 2 subfamily C member 9 (CYP2C9) small molecule antagonists: luciferase biochemical (cell-free) qHTS assay (AID 1645842)). Conditions: P450-Glo CYP2C9 enzyme assay, luciferin luminescence; series mostly up to 57.4 µM; activity change, negative = inhibition: at the top concentration.
Cytochrome P450 2C9 (Homo sapiens), sequence (P11712 whole entry, looked up): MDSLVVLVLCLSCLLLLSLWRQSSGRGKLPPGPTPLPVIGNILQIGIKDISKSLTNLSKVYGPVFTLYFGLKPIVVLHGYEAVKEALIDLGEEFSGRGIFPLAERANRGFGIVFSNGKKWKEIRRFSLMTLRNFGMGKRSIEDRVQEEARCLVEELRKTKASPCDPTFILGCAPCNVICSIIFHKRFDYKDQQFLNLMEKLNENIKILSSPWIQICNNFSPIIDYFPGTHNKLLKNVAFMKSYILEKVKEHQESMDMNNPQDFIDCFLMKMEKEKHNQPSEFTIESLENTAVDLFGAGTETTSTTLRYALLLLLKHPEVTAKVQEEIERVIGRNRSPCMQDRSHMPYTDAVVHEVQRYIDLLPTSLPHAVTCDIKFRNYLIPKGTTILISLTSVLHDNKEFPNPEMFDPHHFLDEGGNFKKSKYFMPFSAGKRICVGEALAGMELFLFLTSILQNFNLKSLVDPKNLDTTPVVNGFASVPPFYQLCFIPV
Summary of the method: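 Luminescence, after 20 min with luciferin detection reagent, reflected CYP2C9 turnover during a 1 h NADPH-driven reaction at 37C. Enzyme-substrate mix contained 0.4% bovine serum albumin and was preincubated with compound 10 min at room temperature.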
In the case of `CCCCS(=O)(=O)N[C@@H](Cc1ccc(OCCCCC2CCNCC2)cc1)C(=O)O`, the “activity change, negative = inhibition” value is reported as 0.28% (inactive). For `CCCCOc1cc(C(=O)NCCN(CC)CC)c2ccccc2n1`, the “activity change, negative = inhibition” value was -6.26% (inactive). In the case of `O=c1[nH]c(=O)n([C@H]2CCCO2)cc1F`, the “activity change, negative = inhibition” value is reported as -0.256% (inactive). With `NCCCC[C@H](N[C@@H](CCc1ccccc1)C(=O)O)C(=O)N1CCC[C@H]1C(=O)O` the “activity change, negative = inhibition” value was 11.9% (inactive). For `CNCC[C@@H](Oc1ccccc1C)c1ccccc1`, the “activity change, negative = inhibition” value was 0.535% (inactive). `CC(C)(C(=O)c1cccnc1)c1cccnc1` was tested, and the “activity change, negative = inhibition” value was 1.18% (inactive). With `COc1cccc(CCc2ccccc2OCC(CN(C)C)OC(=O)CCC(=O)O)c1` (configuration not stated) the “activity change, negative = inhibition” value was 3.27% (inactive). `COc1cc(/C=C/C(=O)O[C@H]2CC[C@]34C[C@]35CC[C@]3(C)[C@@H]([C@H](C)CCC=C(C)C)CC[C@@]3(C)[C@@H]5CC[C@H]4C2(C)C)ccc1O` was tested, and the “activity change, negative = inhibition” value was 13.5% (inactive). With `NC(=O)c1cc[n+](CC2=C(C(=O)[O-])N3C(=O)[C@@H](NC(=O)Cc4cccs4)[C@H]3SC2)cc1` the “activity change, negative = inhibition” value was -2.18% (inactive). In the case of `O=C(O)CCCCC(=O)O`, the “activity change, negative = inhibition” value is reported as 15.2% (inactive). `CCOC(=O)[C@H](CCc1ccccc1)N[C@@H](C)C(=O)N1Cc2ccccc2C[C@H]1C(=O)O` was tested, and the Potency was 6.92 µM (active) and inactive. `CCCCCCc1ccc(O)cc1O` was tested, and the Potency was 8.71 µM (active). In the case of `O=C1[C@H]2CCCC[C@H]2C(=O)N1CCCCN1CCN(c2nsc3ccccc23)CC1`, the “activity change, negative = inhibition” value is reported as 31.9% (inactive). With `NC(CS)C(=O)O` (configuration not stated) the “activity change, negative = inhibition” value was 14.6% (inactive). In the case of `CN(C)CC/C=C1\c2ccccc2Sc2ccc(Cl)cc21`, the “activity change, negative = inhibition” value is reported as -18% (inactive). `CN1CCC(=C2c3ccccc3Sc3ccccc32)CC1` was tested, and the “activity change, negative = inhibition” value was 5.74% (inactive). In the case of `OC(CCN1CCCCC1)(c1ccccc1)c1ccccc1`, the “activity change, negative = inhibition” value is reported as -0.488% (inactive). `O=c1[nH]c(=O)n([C@H]2C[C@H](O)[C@@H](CO)O2)cc1C(F)(F)F` was tested, and the “activity change, negative = inhibition” value was 4.12% (inactive). `CN(C(=O)CN(CCO)CC(=O)N(C)C(C)(C)Cc1ccccc1)C(C)(C)Cc1ccccc1` was tested, and the Potency was 15.5 µM (active). For `C[C@]12CCC(=O)C=C1[C@@H]1C[C@@H]1[C@H]1[C@@H]3[C@@H]4C[C@@H]4[C@@]4(CCC(=O)O4)[C@@]3(C)CC[C@@H]12`, the “activity change, negative = inhibition” value was -20.1% (inactive). With `CCN(CC)C(=O)/C(C#N)=C/c1cc(O)c(O)c([N+](=O)[O-])c1` the Potency was 0.0436 µM (active). In the case of `COc1ccc(CN2CCN(C(c3ccc(F)cc3)c3ccc(F)cc3)CC2)c(OC)c1OC`, the Potency is reported as 11 µM (active). For `COc1cc(N)c(Cl)cc1C(=O)NC1CCN(CCCOc2ccc(F)cc2)CC1OC` (configuration not stated), the “activity change, negative = inhibition” value was 1.67% (inactive). `COC(=O)C1=C(C)NC(C)=C(C(=O)O[C@@H]2CCCN(Cc3ccccc3)C2)[C@@H]1c1cccc([N+](=O)[O-])c1` was tested, and the Potency was 0.195 µM (active). For `NC[C@H]1O[C@H](O[C@H]2[C@H](O)[C@@H](O[C@H]3O[C@H](CO)[C@@H](O)[C@H](N)[C@H]3O)[C@H](N)C[C@@H]2N)[C@H](N)[C@@H](O)[C@@H]1O`, the “activity change, negative = inhibition” value was 19.4% [at 23.9 µM] (inactive). With `CC(C)C[C@H]1C(=O)N2CCC[C@H]2[C@]2(O)O[C@](NC(=O)[C@@H]3C=C4c5cccc6[nH]c(Br)c(c56)C[C@H]4N(C)C3)(C(C)C)C(=O)N12` the Potency was 3.38 µM (active). In the case of `O=C(N/N=C/c1ccccc1O)c1ccncc1`, the Potency is reported as 4.36 µM (active). In the case of `CCOC(=O)COc1ccc2c(C)c(CCN(CC)CC)c(=O)oc2c1Cl`, the “activity change, negative = inhibition” value is reported as 4.1% (inactive). In the case of `CCN(CCCc1ccccc1)CCCc1ccccc1`, the “activity change, negative = inhibition” value is reported as 1.28% (inactive). `Cc1ccc(O)c2ncccc12` was tested, and the “activity change, negative = inhibition” value was 26.6% (inactive). For `NC(CO)(CO)CO`, the “activity change, negative = inhibition” value was 15.3% (inactive). With `CC(C)(CO)[C@@H](O)C(=O)NCCCO` the “activity change, negative = inhibition” value was 1.74% (inactive). In the case of `Cc1cccn2c(=O)c(-c3nnn[nH]3)cnc12`, the “activity change, negative = inhibition” value is reported as 7.16% [at 23.9 µM] (inactive).
